Source: PubChem BioAssay
Only some compounds are listed: those with a hit (about 18% of all), similar ones and a draw of the others.
TGFb SMAD3 inh: TGF-b pathway inhibition; HepG2 CAGA-GFP TGF-b/SMAD3 reporter, GFP fluorescence, 18 h; TGF-beta stimulated, 500 pg/mL final; actives 1.2% (n = 410,000); Potency, µM (top dose mostly 46.1 µM), without a hit: top-dose activity, negative = inhibition, hits mostly inhibitors; note: potency is the fitted concentration of half-maximal effect; % is set by controls: 0 for no effect and ±100 for the full control effect; nearly all actives have a fitted effect of over 65% in size
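GFP signal (ex488/em500-530) from TGF-beta-stimulated HEPG2 CAGA-GFP cells, 500 pg/mL final, 18 h at 37 degrees C in DMEM plus 1% FBS, normalized to unstimulated and DMSO-stimulated controls.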
IL1B secr inh: blocks inflammasome-driven IL-1 beta release; actives 4.7% (n = 360,000); activity change, % at 57.5 µM; THP-1 LPS/ATP IL-1B secretion, AlphaLISA, 16 h; stronger effect = lower value; AID 743279; in the data active = activity change below about -50%; inconclusive = mostly about -30% to -49%; note: % is set by controls: 0 for no effect and ±100 for the full control effect
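Secreted IL-1B measured by AlphaLISA bead assay after 16 h compound exposure of THP-1 cells; compounds (final up to 57.5 uM) added 1 h before LPS (250 ng/mL) and ATP (1.25 mM) stimulation; lower signal means less secretion.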
HepG2 tox: kills HepG2 cells in TGF-b inhibitor counter-screen | AID 588856 | actives 0.76% (n = 410,000) | Potency, µM (series often up to 46.1 µM), inactives show top-dose activity change, negative = cytotoxicity, most hits filed as cytotoxic | HepG2 CAGA-GFP viability, ATP luminescence, 18 h; note: potency is the fitted concentration of half-maximal effect
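HepG2 CAGA-GFP cells (1000/well, DMEM with 1% FBS) received compound, then TGF-beta at 500 pg/mL final, and were incubated 18 hours at 37 degrees C. Viability was read by CellTiter-Glo luminescence. Media-only wells were set as complete cell-killing and DMSO as no toxicity.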
DT40 TDP1 CPT: DT40-hTDP1 cell growth loss with CPT; chicken DT40 Tdp1-/-;hTDP1 cells + 20 nM CPT, ATP luminescence, 48 h; Potency, µM (top dose mostly 46.2 µM), without a hit: at the top dose activity change, negative = growth inhibition, most hits filed as inhibitors; actives 12% (n = 420,000); AID 686979; note: potency is the fitted concentration of half-maximal effect; % is set by controls: 0 for no effect and ±100 for the full control effect; nearly all actives have a fitted effect of over 55% in size
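Chicken DT40 Tdp1-/- cells stably complemented with human TDP1 were seeded at 400 cells/well in medium containing 20 nM camptothecin, exposed to pin-transferred compounds, and grown at 37 °C for at least 48 hr. Viability was read as ATP luminescence.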
TDP1 block: TDP1 (human) enzyme inhibition; AID 485290; actives 0.28% (n = 350,000); Q9NUW8; recombinant TDP1, AlphaScreen DNA substrate cleavage; Potency, µM (series often up to 130 µM), for the others: at the top dose activity change, negative = inhibition, most hits filed as inhibitors; note: potency is the fitted concentration of half-maximal effect; % is set by controls: 0 for no effect and ±100 for the full control effect; nearly all actives have a fitted effect of over 40% in size
Target sequence (Q9NUW8 whole entry, looked up): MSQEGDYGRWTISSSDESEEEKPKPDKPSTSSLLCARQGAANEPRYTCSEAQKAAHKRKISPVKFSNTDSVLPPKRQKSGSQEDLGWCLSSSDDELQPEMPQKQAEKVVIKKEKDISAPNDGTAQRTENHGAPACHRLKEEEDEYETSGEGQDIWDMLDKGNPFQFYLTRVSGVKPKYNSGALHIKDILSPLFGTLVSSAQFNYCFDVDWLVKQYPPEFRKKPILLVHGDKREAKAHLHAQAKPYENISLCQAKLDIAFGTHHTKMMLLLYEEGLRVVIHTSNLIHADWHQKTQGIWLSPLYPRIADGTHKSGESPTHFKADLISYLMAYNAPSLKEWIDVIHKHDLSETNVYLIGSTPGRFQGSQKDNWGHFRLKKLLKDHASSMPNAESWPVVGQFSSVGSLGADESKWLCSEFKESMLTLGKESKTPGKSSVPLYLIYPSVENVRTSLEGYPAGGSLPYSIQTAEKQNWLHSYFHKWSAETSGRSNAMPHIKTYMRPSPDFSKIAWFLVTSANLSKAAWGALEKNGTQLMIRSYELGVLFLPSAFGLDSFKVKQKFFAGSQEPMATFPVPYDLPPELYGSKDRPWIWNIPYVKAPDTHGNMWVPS
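Recombinant E. coli-expressed Tdp1 (1 nM) preincubated with compound 15 min at RT, then 5'-biotin/3'-phosphotyrosine-FITC DNA substrate (15 nM) added for 5 min. AlphaScreen beads (10 ug/ml) added, 10 min RT; tyrosine-FITC cleavage read as signal loss.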
TDP1 cell noCPT: qHTS for Inhibitors of human tyrosyl-DNA phosphodiesterase 1 (TDP1): qHTS in cells in absence of CPT. actives 15% (n = 420,000). DT40 Tdp1-/- hTDP1 cells, no CPT, ATP luminescence, 48 h. Potency, µM (top dose mostly 46.2 µM), for inactives: at the top dose activity change, negative = growth inhibition, hits mostly inhibitors; note: potency is the fitted concentration of half-maximal effect; % is set by controls: 0 for no effect and ±100 for the full control effect; nearly all actives have a fitted effect of over 55% in size
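Readout: luminescence from CellTiter-Glo after 30 min in the dark at RT. Cells: DT40 Tdp1-/- with stable hTDP1, 400/well. Exposure: compounds alone, ≥48 hr, 37 °C.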
* marks the source's active call; other numbers are inactive results. Unless noted, calls come from the whole dose curve; as a rule, active = well fitted curve in the direction sought with a large enough effect; inconclusive = small, poorly fitted or top-dose-only effect, or another doubt; inactive = no such curve, though single readings can be large; an effect the other way counts as inactive or inconclusive.

How did COc1ccc(/C=C/c2c([N+](=O)[O-])c(=O)n(C)c(=O)n2C)cc1OC do in these assays?
TGFb SMAD3 inh: -2%; IL1B secr inh: -4; HepG2 tox: 1%; DT40 TDP1 CPT: -1%; TDP1 block: 4%; TDP1 cell noCPT: -13%

Results for O=C(C[n+]1ccc2ccccc2c1)c1cccc2ccccc12 ?
TGFb SMAD3 inh: inconclusive; IL1B secr inh: inconclusive; HepG2 tox: -40%; DT40 TDP1 CPT: 13µM*; TDP1 block: 0%; TDP1 cell noCPT: 8.2µM*

Results for CC(NC(=O)c1cc(F)ccc1F)c1nnc2n1CCN(Cc1ccco1)CC2 (configuration not stated) ?
DT40 TDP1 CPT: 20%; TDP1 cell noCPT: 17%

Results for CCC(=O)N1CCc2cc(-c3csc(NC(=O)c4ccco4)n3)ccc21 ?
TGFb SMAD3 inh: -2%; IL1B secr inh: 10; HepG2 tox: -8%; DT40 TDP1 CPT: inconclusive; TDP1 block: 6%; TDP1 cell noCPT: 13µM*

Results for O=C(Cc1ccc(F)cc1)NCc1nc2cccnc2n1Cc1ccc(F)cc1 ?
TGFb SMAD3 inh: -23%; HepG2 tox: -23%; DT40 TDP1 CPT: inconclusive; TDP1 block: 5%; TDP1 cell noCPT: inconclusive

What do the screens show for `Cc1ccc2nc(N3CCN(C(=O)c4ccco4)CC3)c3nncn3c2c1`?
TGFb SMAD3 inh: 3%; IL1B secr inh: -9; HepG2 tox: -9%; DT40 TDP1 CPT: inconclusive; TDP1 block: 4%; TDP1 cell noCPT: 16µM*

How did COc1ccc(C)cc1NC(=O)CCS(=O)(=O)c1cc2c(cc1Cl)NC(=O)CO2 do in these assays?
TGFb SMAD3 inh: 7%; IL1B secr inh: 16; HepG2 tox: 7%; DT40 TDP1 CPT: -4%; TDP1 block: 3%; TDP1 cell noCPT: 22%

What do the screens show for `CC(C)NC(=O)C1C(c2ccccc2)=Nc2ccccc2N1C(=O)c1cc(Cl)cc(Cl)c1` (configuration not stated)?
IL1B secr inh: 1; DT40 TDP1 CPT: 23µM*; TDP1 cell noCPT: inconclusive

What do the screens show for `COc1ccc(C)cc1NC(=O)COc1cc(=O)n(C)c2ccccc12`?
TGFb SMAD3 inh: 3%; HepG2 tox: 10%; DT40 TDP1 CPT: -20%; TDP1 block: -1%; TDP1 cell noCPT: -21%

Results for COc1ccc(S(=O)(=O)N(CC(=O)NCCSc2ccc(C)cc2)c2ccc(C)cc2)cc1 ?
TGFb SMAD3 inh: 0%; HepG2 tox: -15%; DT40 TDP1 CPT: 18µM*; TDP1 cell noCPT: 23µM*

Results for CC(C)c1csc(CN2CCCC(CNC(=O)c3cccc4ccccc34)C2)n1 (configuration not stated) ?
TGFb SMAD3 inh: inconclusive; IL1B secr inh: 31; HepG2 tox: -9%; DT40 TDP1 CPT: 16µM*; TDP1 block: 5%; TDP1 cell noCPT: inconclusive

Results for Cc1ccc(OCC(=O)c2c(N)n(C)c(=O)n(C)c2=O)c([N+](=O)[O-])n1 ?
TGFb SMAD3 inh: -11%; IL1B secr inh: 0; HepG2 tox: -16%; DT40 TDP1 CPT: -18%; TDP1 block: 3.2µM*; TDP1 cell noCPT: 2%

How did Cc1ccc(S(=O)(=O)N(CC(=O)NCCSc2ccc(Cl)cc2)c2cccc(Cl)c2)cc1 do in these assays?
TGFb SMAD3 inh: inconclusive; HepG2 tox: -26%; DT40 TDP1 CPT: inconclusive; TDP1 block: 6%; TDP1 cell noCPT: 21µM*

Results for CCOC(=O)C1=C(CC)Nc2ccccc2N=C1NC(=O)c1ccc(S(=O)(=O)N(C)C)cc1 ?
TGFb SMAD3 inh: 0%; IL1B secr inh: -10; HepG2 tox: -78%; DT40 TDP1 CPT: 7.3µM*; TDP1 block: -2%; TDP1 cell noCPT: 5.8µM*

What do the screens show for `Cn1c(CSCc2ccc(F)cc2)nnc1SCC(=O)Nc1nccs1`?
TGFb SMAD3 inh: -2%; IL1B secr inh: 14; HepG2 tox: 0%; DT40 TDP1 CPT: 10µM*; TDP1 block: 0%; TDP1 cell noCPT: 13µM*

Results for CC(=O)NCCNc1nc2c(-c3cccc(C)c3)nnn2c2ccc(Cl)cc12 ?
TGFb SMAD3 inh: -8%; HepG2 tox: 7%; DT40 TDP1 CPT: 14%; TDP1 block: 4%; TDP1 cell noCPT: 21%

Results for O=C(COC(=O)c1ccc(F)c(S(=O)(=O)N2CCOCC2)c1)Nc1ccc(Cl)cn1 ?
TGFb SMAD3 inh: 0%; IL1B secr inh: 50; HepG2 tox: -15%; DT40 TDP1 CPT: -3%; TDP1 cell noCPT: -12%

How did O=C1NC(Cc2ccccc2)c2nc3ccc(Cl)cc3c(=O)n2-c2ccc(Cl)cc21 (configuration not stated) do in these assays?
TDP1 block: 0%

What do the screens show for `O=C1[C@H](Cc2ccccc2)NC/C=C\C[C@H](c2ccco2)N1Cc1ccccc1`?
TGFb SMAD3 inh: -8%; HepG2 tox: 1%; DT40 TDP1 CPT: inconclusive; TDP1 cell noCPT: inconclusive

Results for O=C(Cn1c(=O)n(Cc2ccccc2)c(=O)c2oc3ccccc3c21)Nc1ccc(Cl)cc1 ?
TGFb SMAD3 inh: -23%; HepG2 tox: -18%; DT40 TDP1 CPT: inconclusive; TDP1 block: -3%; TDP1 cell noCPT: 18µM*

Results for Cc1cccc(-c2noc(-c3cccnc3NCc3ccc(Cl)cc3)n2)c1 ?
TGFb SMAD3 inh: -7%; HepG2 tox: 5%; DT40 TDP1 CPT: 8%; TDP1 block: 11%; TDP1 cell noCPT: -23%

Results for O=C(c1cc2c(s1)CCCC2)N1CCN(S(=O)(=O)c2ccccc2C(F)(F)F)CC1 ?
TGFb SMAD3 inh: inconclusive; IL1B secr inh: -10; HepG2 tox: 8%; DT40 TDP1 CPT: inconclusive; TDP1 block: 7%; TDP1 cell noCPT: inconclusive

How did CN(C(=O)c1ccc2c(=O)n3c(nc2c1)CCCCC3)c1ccccc1F do in these assays?
TGFb SMAD3 inh: -2%; IL1B secr inh: 28; HepG2 tox: -81%; DT40 TDP1 CPT: -15%; TDP1 block: 4%; TDP1 cell noCPT: 6%

Results for CCc1nnc(NC(=O)c2cc(-c3ccccn3)nc3ccc(Br)cc23)s1 ?
TGFb SMAD3 inh: -16%; IL1B secr inh: inactive; HepG2 tox: -14%; DT40 TDP1 CPT: 0%; TDP1 block: 2%; TDP1 cell noCPT: -12%

Results for O=C(C[C@H]1C(=O)N(Cc2ccccc2)C[C@@H]1c1ccc(Br)cc1)Nc1ccc(Br)cc1 ?
TGFb SMAD3 inh: inconclusive; IL1B secr inh: -15; HepG2 tox: -40%; DT40 TDP1 CPT: 26µM*; TDP1 cell noCPT: 26µM*
